Experimental data as given in the supplement of paper PMC10646978.
± gives the standard deviation.

Key:
Conditions in all cases: modulator concentration 10 µM
[1] = system: RAW-Dual (murine macrophage reporter line); assay: NF-kB reporter (SEAP) activity fold change vs agonist alone; higher = enhanced NF-kB activity
In short: (§1)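 RAW-Dual murine macrophage reporter cells were seeded at 50 000 per well in 384-well plates and pre-incubated 1 hour at 37 °C with compound pin-transferred to 10 μM final. After 1 hour, a PRR agonist was added and cells incubated overnight. Supernatant NF-κB (SEAP, QUANTI-Blue, 620 nm absorbance) and IRF (Lucia luciferase, QUANTI-Luc, luminescence) signals were divided by the mean agonist-only control on the same plate to give fold change. Two replicate plates were averaged, with errors by propagation.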

[2] = system: RAW-Dual (murine macrophage reporter line); assay: IRF reporter (Lucia luciferase) activity fold change vs agonist alone; higher = enhanced IRF activity
In short: as §1

[3] = system: RAW-Dual (murine macrophage reporter line); assay: viability score (confluency relative to resting cells, overnight) (fraction); higher = more viable, active = viable (0.7 or more)
In short: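 Two confluency masks, generated with IncuCyte software over all imaged wells, were applied to IncuCyte images of RAW-Dual macrophages. The cells, in 384-well plates, had been exposed overnight to 10 μM final compound. The viability score is confluency as a fraction of resting cells, and a compound met the cutoff only with both masks above 70% of resting cells.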

[4] = agonist: CpG ODN 1826 0.5 ug/mL

SMILES	NF-kB reporter [1, 4]	NF-kB reporter ([1]; agonist: LPS 0.1 ug/mL)	NF-kB reporter ([1]; agonist: MPLA […])	IRF reporter ([2]; agonist: 3'3'-cGAMP 10 ug/mL)	IRF reporter ([2]; agonist: LPS 0.1 ug/mL)	IRF reporter ([2]; agonist: MPLA […])	viability score [3]
COc1ccc2nc(NCCCn3ccnc3)sc2c1	0.921 ± 0.07	1.02 ± 0.11	1.04 ± 0.1	0.836 ± 0.034	1.15 ± 0.14	1.25 ± 0.2	0.985 (active)
CCNc1nc(S)nc(NC(C)C)n1	1.13 ± 0.085	1.03 ± 0.051	1.02 ± 0.024	0.731 ± 0.041	0.98 ± 0.13	0.927 ± 0.11	0.991 (active)
CCOC(=O)C1=C(C)NC(=S)NC1c1cccc(C)c1 (configuration not stated)	0.93 ± 0.097	1.09 ± 0.097	1.05 ± 0.037	0.712 ± 0.17	0.944 ± 0.045	0.835 ± 0.057	0.975 (active)
COc1ccc(C(=O)N2CC(n3cc(CN4CCCC4=O)nn3)C2)cc1F	1.19 ± 0.1	1.01 ± 0.077	1 ± 0.045	1.05 ± 0.088	1.01 ± 0.067	0.952 ± 0.14	0.999 (active)
O=C(O)CCC(=O)O.O=C(O[C@H]1CN2CCC1CC2)N1CCc2ccccc2[C@@H]1c1ccccc1	0.544 ± 0.087	0.886 ± 0.046	1.07 ± 0.029	0.921 ± 0.1	1.05 ± 0.097	0.977 ± 0.11	0.992 (active)
CC(Oc1ccccc1)C(=O)NC1CC(C)(C)NC(C)(C)C1 (configuration not stated)	0.76 ± 0.059	0.966 ± 0.085	1.06 ± 0.1	0.993 ± 0.045	1.26 ± 0.079	1.35 ± 0.14	1.02 (active)
CC1CC(C)CN(C(=O)CSc2nnc(Cc3ccccc3)o2)C1 (configuration not stated)	0.917 ± 0.048	1.06 ± 0.091	0.879 ± 0.11	1.01 ± 0.071	0.944 ± 0.093	0.858 ± 0.34	0.981 (active)
O=C(Nc1nc2ccccc2n1CCN1CCOCC1)C1CCCCC1	1.03 ± 0.1	1 ± 0.088	0.933 ± 0.068	1.03 ± 0.039	1.55 ± 0.27	1.07 ± 0.12	1.02 (active)
CCOC(=O)C(Oc1ccc2c(c1)oc(=O)c1cc(OC)ccc12)c1ccccc1 (configuration not stated)	1.04 ± 0.062	0.998 ± 0.13	0.929 ± 0.025	0.977 ± 0.04	1.02 ± 0.089	1.11 ± 0.21	1 (active)
COc1cc(OC)c(C(=O)CCCN2CCCC2)c(OC)c1.Cl	0.98 ± 0.096	1.01 ± 0.063	1 ± 0.057	0.937 ± 0.081	0.941 ± 0.035	0.899 ± 0.07	1 (active)
COc1ccccc1OCC(=O)NCC1CCN(C(C)C)CC1	1.12 ± 0.062	1.07 ± 0.099	0.92 ± 0.049	1.09 ± 0.099	1.13 ± 0.21	1.05 ± 0.34	0.991 (active)
COc1ccc(C(C)(C#N)CC#N)cc1 (configuration not stated)	1.11 ± 0.089	0.941 ± 0.1	1.04 ± 0.1	1.06 ± 0.035	1.29 ± 0.19	1.47 ± 0.31	1.03 (active)
CCOC(=O)N[C@@H]1CC[C@@H]2[C@@H](C1)C[C@H]1C(=O)O[C@H](C)[C@H]1[C@H]2/C=C/c1ccc(-c2cccc(F)c2)cn1	0.376 ± 0.022	0.451 ± 0.1	0.323 ± 0.019	0.653 ± 0.082	0.783 ± 0.15	0.737 ± 0.16	0.299 (inactive)
COc1ccc(OC2CCN(C(=O)C3CCOC3)C2)nn1 (configuration not stated)	0.955 ± 0.12	1.04 ± 0.1	0.949 ± 0.11	1 ± 0.083	1.12 ± 0.072	1.23 ± 0.14	0.999 (active)
O=C1C(Cl)=C(N2CCCCC2)C(=O)N1c1ccc(Cl)c(Cl)c1	0.687 ± 0.14	1.07 ± 0.084	1 ± 0.15	0.911 ± 0.047	1.09 ± 0.11	1.22 ± 0.27	1 (active)
COc1cccc(CC(=O)Nc2ccc(CC(=O)N3CCC(O)CC3)cc2)c1	1.07 ± 0.35	1.06 ± 0.091	1.06 ± 0.074	0.884 ± 0.03	1.1 ± 0.13	1.37 ± 0.19	0.945 (active)
C[C@H](Cc1cc2c(c(C(N)=O)c1)N(CCCO)CC2)NCCOc1ccccc1OCC(F)(F)F	1.2 ± 0.2	1.09 ± 0.29	1.03 ± 0.057	0.732 ± 0.058	1.05 ± 0.26	0.893 ± 0.2	0.998 (active)
CC(C)C1=CC2=CCC3C(C)(C(=O)O)CCCC3(C)C2CC1 (configuration not stated)	0.962 ± 0.076	0.863 ± 0.065	0.891 ± 0.085	0.93 ± 0.03	1.22 ± 0.2	1.35 ± 0.33	1.05 (active)
COc1ccc(C)cc1NC(=O)CN(c1cccc(Br)c1)S(=O)(=O)c1ccccc1	0.904 ± 0.077	0.97 ± 0.053	0.915 ± 0.062	0.94 ± 0.023	1.11 ± 0.092	0.809 ± 0.18	1.02 (active)
COC(=O)N[C@H](C(=O)N1CCC[C@H]1c1ncc(-c2ccc(-c3ccc(-c4cnc([C@@H]5CCCN5C(=O)[C@@H](NC(=O)OC)C(C)C)[nH]4)cc3)cc2)[nH]1)C(C)C.Cl.Cl	0.437 ± 0.029	0.513 ± 0.032	0.759 ± 0.045	1.27 ± 0.042	1.85 ± 0.48	1.99 ± 0.46	0.204 (inactive)
CC(C)(C)N.CCCC(NC(C)C(=O)N1C(C(=O)O)CC2CCCCC21)C(=O)OCC (configuration not stated)	0.927 ± 0.074	0.864 ± 0.15	0.947 ± 0.094	0.996 ± 0.036	1.21 ± 0.16	1.3 ± 0.18	1.02 (active)
CC(C)NC(=N)NC(=N)Nc1ccc(Cl)cc1 [Prestw-999]	0.806 ± 0.053	1.33 ± 0.1	1.27 ± 0.087	0.994 ± 0.059	1.18 ± 0.12	0.954 ± 0.3	0.994 (active)
O=C(c1cc2nc(-c3ccccc3)cc(-c3ccccc3)n2n1)N1CCCCCC1	0.999 ± 0.081	1.16 ± 0.077	0.976 ± 0.065	0.965 ± 0.035	1.37 ± 0.19	1.12 ± 0.078	1.02 (active)
Nc1nnc(C(=O)O)[nH]1	1.04 ± 0.083	1.14 ± 0.08	1.03 ± 0.043	1.06 ± 0.2	1.03 ± 0.1	1.23 ± 0.19	1 (active)
O=C(N/N=C/c1ccc([N+](=O)[O-])o1)c1ccc(O)cc1	1.54 ± 0.21	2.63 ± 0.4	2.97 ± 0.26	1.01 ± 0.051	1.88 ± 0.34	1.43 ± 0.12	0.968 (active)
COc1ccc(C=Nc2ccc(OC(C)=O)cc2)cc1	0.738 ± 0.16	1.11 ± 0.16	1.03 ± 0.11	0.588 ± 0.029	1.34 ± 0.13	1.23 ± 0.15	1 (active)
